From PubChem BioAssay (Tox21) come the findings set out here.

Several values for one entry are separate records, joined by “and”; a condition that tells them apart may be missing. Equal values may be shown once. Inconclusive results are not listed. Some structures have more than one record in an assay (separate samples or runs), and their calls can disagree. Unmarked numbers belong to inactive results. Activity calls are given as the source filed them. Calls follow the shape of the dose curve; as a rule, active = well fitted cell-killing curve with a large enough effect in the repeat runs; inconclusive = weak or mixed curves, or effect the other way; inactive = flat fitted curve, though single readings scatter.
% is scaled to controls: 0 for no effect and ±100 for the full control effect; potency is read from the fitted curve at half-maximal effect.

The experiment in a line: qHTS RealTime-Glo MT Cell Viability Assay in HEK293 cells - 40 hour (AID 1224874). Also: nearly all actives have a fitted effect of over 50% in size. Conditions: RealTime-Glo luminescence; max response: hits give low values. The text has this:
U.S. Tox21 Program National Center for Advancing Translational Sciences [NCATS] NIH Chemical Genomics Center [NCGC] U.S. Environmental Protection Agency [EPA] National Institutes of Environmental Health Sciences [NIEHS] National Toxicology Program [NTP] U.S. Food and Drug Administration [FDA] Tox21 Assay Overview: Measure of cell viability is critical in the cell-base assay. Analysis of cell viability is necessary for the characterization of cell responses to cytotoxic drugs and environmental stress. A RealTime-Glo MT Cell Viability Assay to monitor cell viability in real time of continues cell culture during 40 hours of compound treatment was used to screen Tox21 10K library compounds in Hek293 cells. The RealTime-Glo MT Cell Viability Assay is a nonlytic, homogeneous, bioluminescent method to measure cell viability in real time using a simple, plate-based method. The assay involves adding NanoLuc luciferase and a cell-permeant prosubstrate to cells in culture. Viable cells reduce the proprietary prosubstrate to generate a substrate for NanoLuc luciferase. This substrate diffuses from cells into the surrounding culture medium, where it is rapidly used by the NanoLuc Enzyme to produce a luminescent signal. The signal correlates with the number of viable cells, making the assay well suited for cytotoxicity studies.
Tox21 Assay Protocol Summary: The mixture of Hek293 cell suspension and reagents were dispensed at 600cells/6 ul/well in 1536-well tissue culture treated black solid bottom plates using a Multidrop dispenser. After the assay plates were incubated at a 37 C/5% CO2 incubator for 5 hours, 23 nL of compounds dissolved in DMSO, positive and negative controls was transferred to the assay plate by a pintool work station. The plates were incubated at 37 C for 40 hours. The luminescence intensity were measured at 0h, 8h, 16h, 24h, 32h and 40h time points using ViewLux plate reader during compound treatment.
For orientation: Quantitative high-throughput screening tests each substance at several concentrations.
Take `Brc1ccc(Oc2ccccc2)cc1`: the max response was 1.37% and 1.64%.

In the case of `COc1ccc(-c2ccccc2)cc1NNC(=O)OC(C)C`, the Potency was 51 µM (active).

Turning to `NC(=O)C(Cl)(Cl)Cl`, the max response is 16.8%.

`C=CC(C)=O`: the max response was 4.78%.

Turning to `Cl/C=C\Cl`, the max response was 0.558%.

`CCOP(=O)(OCC)O/C(=C/Cl)c1ccc(Cl)cc1Cl`: the Potency is 19.5 µM (active).

Take `O=Cc1ccc(Cl)cc1Cl`: the max response is -1.06%.

For `IC(I)=C(I)I`, the Potency is 6.16 µM (active).

For `O=C=Nc1ccc(Cl)cc1`, the max response is -3%.

As to `CC(=O)c1cc2c(cc1C)C(C)(C)C(C)CC2(C)C` (stereo not given), the max response was -12.1%.

Take `O=S1(=O)OC(c2cc(Br)c(O)c(Br)c2)(c2cc(Br)c(O)c(Br)c2)c2ccccc21`: the max response is 11.5%.

`C[C@@H]1CC[C@H]2[C@@H](C)C(=O)O[C@@H]3O[C@@]4(C)CC[C@@H]1[C@]32OO4`: the max response is -5.45%.

With `O=C(OC1CCCCC1)c1ccccc1C(=O)OC1CCCCC1`, the max response was -29.8%.

For the molecule `COC(=O)c1cncn1C(C)c1ccccc1` (stereo not given), the max response is 1.22%.

Consider `BrCC(Br)C1CCC(Br)C(Br)C1` (stereo not given), for which the max response is -20.5%.

In the case of `CC(C)(CCl)C(=O)Cl`, the max response was 0.815%.

Consider `CS/C(C)=N/OC(=O)N(C)SN(C)C(=O)O/N=C(\C)SC`, for which the Potency was 43.6 µM (active).

As to `N#C/C(N)=C(/N)C#N`, the max response is 0.894%.

Turning to `CCOP(=S)(OCC)SCSCC`, the max response was 1.39%.

As to `Clc1cccc2ccccc12`, the max response is -5.43%.

Consider `C=COC(C)=O`, for which the max response was 2.49%.

With `C(=NC1CCCCC1)=NC1CCCCC1`, the Potency is 17.5 µM (active) and 24.5 µM (active).

With `CCOc1ccc(C(C)(C)COCc2cccc(Oc3ccccc3)c2)cc1`, the max response was 11.2%.

For `O=C(Nc1ccccc1)Nc1ccnc(Cl)c1`, the Potency is 19.5 µM (active).

As for `CC1C(=O)C[C@]2(C(C)C)C[C@H]12` (stereo not given in full), the max response was 9.37%.

`CCn1cc[n+](C)c1`: the Potency was 1.56 µM (active) and the max response was 0.829% [middle of 11 runs].

Consider `C#CCOC(C(=O)OCCN(C)C)(c1ccccc1)c1ccccc1`, for which the max response is -21.3%.

On to `COC1=CC(=O)O[C@@H](CCc2ccccc2)C1`, for which the max response is -25.1%.

Turning to `COC(C)(C)CCC[C@H](C)C/C=C/C(C)=C/C(=O)OC(C)C`, the max response was -3.6%.

On to `CC1Sc2c(C(=O)O)c(=O)c3cc(F)c(N4CCNCC4)cc3n21` (stereo not given), for which the max response is 1.01%.

In the case of `ClC=C(Cl)Cl`, the max response is 18.6%.

As to `CCCCCCCCCCOC(=O)c1ccccc1C(=O)OCCCCCCCCCC`, the max response is 0.334%.

As to `CCOP(=S)(OCC)SCn1nnc2ccccc2c1=O`, the Potency is 19.5 µM (active).

Consider `CCOC(=O)C(Cl)C(C)=O` (stereo not given), for which the max response was -9.27%.

Turning to `CCC(Br)(CC)C(=O)NC(N)=O`, the max response was 5.12%.

With `CCOc1nc(F)cc2nc(S(=O)(=O)Nc3c(Cl)cccc3Cl)nn12`, the max response was 30.5%.

`C=CCC1([C@H](C)CCC)C(=O)NC(=O)NC1=O`: the max response was -11.9%.

Take `CC(C)=CCOc1c2occc2cc2ccc(=O)oc12`: the max response is -18%.

`CO[C@@H]1[C@H](OC(=O)NC(=O)CCl)CC[C@]2(CO2)[C@H]1[C@@]1(C)O[C@@H]1CC=C(C)C`: the max response is 1.55%.
